Sampled rows, rich in hits. Any-hit rate of the full collection: about 21%.
IL1B secr inh: blocks inflammasome-driven IL-1 beta release; THP-1 LPS/ATP IL-1B secretion, AlphaLISA, 16 h; active compounds read low; activity change, % at 57.5 µM; 360,000 compounds, 4.7% hits; in the data active means activity change below about -50%; inconclusive means mostly about -30% to -49%; further: on the % scale 0 is the no-effect control and ±100 the full control effect
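THP-1 cells pretreated 1 hr with compounds (up to 57.5 uM final), then stimulated with LPS (250 ng/mL final) plus ATP (1.25 mM final); secreted IL-1B measured by AlphaLISA after 16 hr, decreased signal indicating inhibition.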
D3 ag: activates the human D3 dopamine receptor; max activation, %; D3R DiscoveRx beta-arrestin cells, luminescence, 90 min; P35462; AID 652048; 410,000 compounds, 0.58% hits; in the data active means max activation above about 30%; further: 0% is about no effect
Target sequence (P35462 whole entry, looked up): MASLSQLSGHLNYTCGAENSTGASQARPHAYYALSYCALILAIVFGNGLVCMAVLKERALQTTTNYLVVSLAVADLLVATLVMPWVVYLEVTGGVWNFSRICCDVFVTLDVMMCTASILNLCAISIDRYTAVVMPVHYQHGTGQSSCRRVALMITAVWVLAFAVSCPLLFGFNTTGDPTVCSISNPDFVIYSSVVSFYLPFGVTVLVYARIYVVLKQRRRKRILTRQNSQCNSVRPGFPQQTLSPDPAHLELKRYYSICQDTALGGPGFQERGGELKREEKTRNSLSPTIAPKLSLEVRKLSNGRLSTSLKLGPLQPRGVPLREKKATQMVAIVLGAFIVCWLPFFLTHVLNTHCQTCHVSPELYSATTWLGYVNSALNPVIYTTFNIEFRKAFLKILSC
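Agonist mode: compounds and dopamine controls were applied to plated cells for 90 min at 37 degrees C after an overnight attachment at 1500 cells/well. Luminescent read-out followed 30 - 60 minutes at room temperature with DiscoveRx detection reagent.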
D3 antag: blocks the human D3 dopamine receptor | P35462 | D3R cells, DiscoveRx beta-arrestin luminescence, antagonist mode; active compounds read low | max response, negative = inhibition, % | 360,000 compounds, 2.5% hits | AID 652054; in the data active means max response below about -50%; inconclusive means no clear call, values can overlap the other calls; further: on the % scale 0 is the no-effect control and ±100 the full control effect
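Cells expressing the human receptor were seeded at 1500 cells/well, incubated overnight at 37 degrees C in 5% CO2, then exposed to library compounds with dopamine controls for 90 minutes at 37 degrees C before luminescent detection.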
TDP1 cell CPT: DT40-hTDP1 cell growth loss with CPT; chicken DT40 Tdp1-/-;hTDP1 cells + 20 nM CPT, ATP luminescence, 48 h; Potency, µM (titrated, usually from 46.2 µM), without a hit: at the highest dose activity change, negative = growth inhibition, usual class: inhibitors; 420,000 compounds, 12% hits; AID 686979; further: potency means the concentration at half of the fitted maximal effect; on the % scale 0 is the no-effect control and ±100 the full control effect; nearly all actives have a fitted effect of over 55% in size
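Chicken DT40 Tdp1-/- cells stably complemented with human TDP1 were seeded at 400 cells/well in medium containing 20 nM camptothecin, exposed to pin-transferred compounds, and grown at 37 °C for at least 48 hr. Viability was read as ATP luminescence.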
DT40 TDP1 no CPT: qHTS for Inhibitors of human tyrosyl-DNA phosphodiesterase 1 (TDP1): qHTS in cells in absence of CPT. DT40 Tdp1-/- hTDP1 cells, no CPT, ATP luminescence, 48 h. Potency, µM (top dose mostly 46.2 µM), for inactives: at the top dose activity change, negative = growth inhibition, actives largely listed as inhibitors. 420,000 compounds, 15% hits. AID 686978, 2013; further: potency means the concentration at half of the fitted maximal effect; on the % scale 0 is the no-effect control and ±100 the full control effect; nearly all actives have a fitted effect of over 55% in size
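No-CPT arm: Tdp1-/-;hTDP1 DT40 cells (400/well) plus compounds, incubated ≥48 hr at 37 °C. Readout CellTiter-Glo luminescence.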
ClpP mod: qHTS Assay for Activators of ClpP; ATP-dependent Clp protease proteolytic subunit (Bacillus subtilis (strain 168)), P80244; purified B. subtilis ClpP, FRET peptide cleavage, 20 min; Potency, µM (titrated, usually from 57.5 µM), for the others: at the highest dose activity change, negative = active; 340,000 compounds, 1.9% hits; active means well fitted falling curve with a large enough effect; inconclusive means small, poorly fitted or top-dose-only effect; inactive means no such curve, though single readings can be large or run the other way; further: potency means the concentration at half of the fitted maximal effect; the source files actives as falling curves though it sought activators and does not explain the sign; nearly all actives have a fitted effect of over 65% in size
Target sequence (P80244 whole entry, looked up): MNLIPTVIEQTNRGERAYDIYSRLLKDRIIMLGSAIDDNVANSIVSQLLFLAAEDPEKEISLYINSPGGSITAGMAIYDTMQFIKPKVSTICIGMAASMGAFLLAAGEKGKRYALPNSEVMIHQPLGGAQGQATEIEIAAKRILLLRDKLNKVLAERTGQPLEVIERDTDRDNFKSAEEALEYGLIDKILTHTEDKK
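Purified B. subtilis ClpP, 10 microg/mL final in Tris/HCl pH8 with KCl, BSA, glycerol and Tween-20, cleaved an Abz/nitrotyrosine-quenched decapeptide. Fluorescence (ex 320, em 430) was read at 0 and 20 min at room temperature. Delta was normalized to 5.8 microM ADEP and DMSO/no-enzyme controls.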
Numbers without * were called inactive; ? = inconclusive; . = no result given. Unless noted, the call rests on the fitted dose curve; in most records, active means well fitted inhibition curve with a large enough effect; inconclusive means small, poorly fitted or top-dose-only effect; inactive means flat fitted curve, though single readings scatter.

SMILES	IL1B secr inh	D3 ag	D3 antag	TDP1 cell CPT	DT40 TDP1 no CPT	ClpP mod
O=c1c(-c2ccc(F)cc2)nc2cnc(Nc3ccccc3)nc2n1C[C@H]1CCCO1	.	.	.	25%	-3%	.
Cc1ccccc1CC(=O)Nc1cccc(S(=O)(=O)N2CCCC2)c1	0	9	4	-8%	11%	0%
CCc1ccccc1N(CC)C(=O)c1cc2c(s1)-c1ccccc1OC2	.	-3	.	.	.	4%
O=C(c1ccc(COc2ccccc2Br)cc1)N1CCCCC1	-58*	-11	?	15µM*	16µM*	1%
O=C(NC(=S)Nc1ccc(CN2CCOCC2)cc1)c1ccccc1[N+](=O)[O-]	0	-11	-107*	-16%	1%	-1%
CC(=O)Nc1ccc(Nc2cc(C(C)C)nc3c(-c4ccccc4)c(C)nn23)cc1	-76*	1	22	?	?	4%
CN1CCN(c2ccnc(-c3ccc(N(C)C)cc3)n2)CC1	.	.	.	23µM*	23µM*	.
COc1cc2c(cc1NC(=O)COC(=O)C1CC(=O)N(Cc3ccco3)C1)oc1ccccc12 (centres undefined)	-56*	0	18	-1%	-29%	25µM*
CCCNC(=O)c1cc2nc(-c3ccc(Br)cc3)cc(C(F)(F)F)n2n1	.	4	.	?	?	0%
CC(C)c1ccc(Nc2ncc3c(n2)CCN(C(=O)Nc2ccc(F)c(Cl)c2)C3)cc1	-13	4	23	?	?	?
Cc1ccc(N(C(=O)CNC(=O)c2ccco2)C(C(=O)NC2CCCC2)c2ccncc2)c(C)c1 (centres undefined)	3	6	-2	14%	4%	.
CCOc1ccccc1C(=O)N(CN1CCCC1=O)c1cccc(Cl)c1	22	-2	3	15µM*	9.2µM*	6%
O=C1CC(NS(=O)(=O)c2ccc([N+](=O)[O-])cc2)CN1c1ccc2c(c1)OCCO2 (centres undefined)	-1	-8	-3	-12%	-17%	-25%
COc1cc(C2CC(=O)Nc3cc(C)c(C)cc32)cc(OC)c1OC (centres undefined)	3	-5	-3	16µM*	12µM*	-2%
Cc1ccc(Cl)cc1NC(=O)COC(=O)C12CC3CC(CC(C3)C1)C2	30	2	7	3%	-19%	0%
CCOC(=O)c1sc(NC(=O)c2c(-c3ccccc3)c(-c3ccccc3)nn(C)c2=O)nc1C	.	12	.	?	16µM*	1%
CCC(=O)NC(=S)Nc1ccc(NC(=O)c2ccc(C)c([N+](=O)[O-])c2)cc1	0	9	11	?	8.2µM*	2%
Cc1ccc(S(=O)(=O)c2cn(C)c3cc(N4CCCCCC4)c(F)cc3c2=O)cc1	.	3	.	?	16µM*	-6%
CN(CC(=O)Nc1cccc(F)c1)C(=O)c1cccnc1Sc1ccc(Cl)cc1	-14	-17	-29	-10%	?	-1%
CCOc1ccc2[nH]c(=O)c(C(c3nnnn3Cc3ccco3)N3CCC(C)CC3)cc2c1 (centres undefined)	-5	9	-9	-79%	26µM*	?
COC(=O)c1ccc(CSc2ccccc2NC(=S)Nc2cccc(C(F)(F)F)c2)o1	18	6	0	?	?	-1%
COc1ccc(C(=O)N2CCN(S(=O)(=O)c3ccc(C)cc3C)CC2)cc1OC	0	-3	-26	-24%	?	0%
Cc1cnc(NC(=O)Cc2ccccc2F)s1	-14	9	13	7.3µM*	21µM*	.
OCCCc1cn(Cc2ccccc2)c2ccccc12	13	5	0	-7%	-12%	18µM*
CN(C)c1ncc2nc(-c3ccccc3)c(=O)n(C3CC3)c2n1	.	.	.	5%	?	.
SMILES	IL1B secr inh	D3 ag	D3 antag	TDP1 cell CPT	DT40 TDP1 no CPT	ClpP mod
Cc1ccc2[nH]c(CSc3nnc(NC(=O)c4ccccc4C)s3)cc(=O)c2c1	.	4	.	7.3µM*	5.8µM*	2%
CCOC(=O)c1ccc(NS(=O)(=O)c2ccc3[nH]c4c(c3c2)CCCCC4)cc1	.	-8	.	.	.	1%
COc1ccc(/C=N/Nc2ccccn2)cc1OC	-15	-7	0	?	16µM*	.
CCN(C(=O)c1cc2c(=O)oc3ccc(C)cc3c2s1)c1ccccc1C	.	5	.	?	?	0%
CCCSc1ncc(Cl)c(C(=O)N2CCN(c3cccc(Cl)c3)CC2)n1	.	-4	.	1.8µM*	?	-3%
CC(NC(=S)NCCc1ccccc1)C(c1cccs1)N1CCN(Cc2ccccc2)CC1 (centres undefined)	-24	-13	-79*	16µM*	?	3%
CN(C)c1ccc(N2C(=NC(=O)CC3CCCCC3)SC3CS(=O)(=O)CC32)cc1 (centres undefined)	-20	-6	-2	-8%	2%	-1%
CN(C)c1ccc(/C=C2/C[N+](C)(C)C/C(=C/c3ccc(N(C)C)cc3)C2=O)cc1	-98*	-22	-23	2.6µM*	3.7µM*	1%
CN1CCN(C2=Cc3ccccc3Sc3cc(F)c(F)cc32)CC1	-62*	2	-62*	?	?	1%
O=C(O)CCCN1C(=O)/C(=C/c2ccncc2)SC1=S	-80*	5	-5	?	?	.
CCCCCCCCOC(=O)c1cc([N+](=O)[O-])c(Sc2ncnc3nc[nH]c23)c([N+](=O)[O-])c1	-71*	-12	-55*	2.6µM*	3.3µM*	3%
CCn1nc([N+](=O)[O-])c(C(C#N)c2nc3cc(C(F)(F)F)ccc3s2)c(Cl)c1=O (centres undefined)	-97*	-19	-21	15µM*	23µM*	1%
COc1ccc(S(=O)(=O)N2CCOCC2)cc1C(=O)Nc1ccc(N2CCCCCC2)cc1	0	3	0	18µM*	18µM*	0%

Screening results deposited in PubChem by National Center for Advancing Translational Sciences (NCATS).
